Sampled rows, rich in hits. Any-hit rate of the full collection: about 18%.
VP16 counter = Gal4-VP16 reporter inhibition counter-screen; actives 3.5% (n = 310,000); Drosophila S2 Gal4-VP16 UAS-luciferase, luminescence, 20 h; Potency, µM (series often up to 53.6 µM), inactives show top-dose activity, negative = inhibition, actives largely listed as inhibitors;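 also: Gal4-VP16 expression switched on by copper sulfate through the metallothionein promoter; potency is read from the fitted curve at half-maximal effect; nearly all actives have a fitted effect of over 50% in size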
IL-1B inflam inh = inflammasome signaling inhibition, IL-1 beta readout. activity change, % at 57.5 µM. actives 4.7% (n = 360,000). THP-1 LPS/ATP IL-1B secretion, AlphaLISA, 16 h; hits give low values; in the data active = activity change below about -50%; inconclusive = mostly about -30% to -49%
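Secreted IL-1B measured by AlphaLISA bead assay after 16 h compound exposure of THP-1 cells; compounds (final up to 57.5 uM) added 1 h before LPS (250 ng/mL) and ATP (1.25 mM) stimulation; lower signal means less secretion.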
TDP1 cell noCPT = qHTS for Inhibitors of human tyrosyl-DNA phosphodiesterase 1 (TDP1): qHTS in cells in absence of CPT | actives 15% (n = 420,000) | DT40 Tdp1-/- hTDP1 cells, no CPT, ATP luminescence, 48 h | AID 686978, 2013 | Potency, µM (top dose mostly 46.2 µM), for inactives: at the highest dose activity change, negative = growth inhibition, hits mostly inhibitors; also: potency is read from the fitted curve at half-maximal effect; nearly all actives have a fitted effect of over 55% in size
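Compound effects on proliferation are scored in DT40 Tdp1-/-;hTDP1 cells in the absence of CPT. ATP levels (CellTiter-Glo luminescence) are recorded after a ≥48 hr, 37 °C incubation.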
RORgamma inh = ROR gamma (mouse) transcription inhibition; Potency, µM (top dose mostly 53.6 µM), for inactives: top-dose activity change, negative = inhibition, hits mostly inhibitors; AID 2551; actives 5.4% (n = 310,000); Drosophila S2 Gal4-RORgamma UAS-luciferase reporter, 20 h; also: potency is read from the fitted curve at half-maximal effect; nearly all actives have a fitted effect of over 60% in size
Target sequence (P51450 whole entry, looked up, the tested form may be a part): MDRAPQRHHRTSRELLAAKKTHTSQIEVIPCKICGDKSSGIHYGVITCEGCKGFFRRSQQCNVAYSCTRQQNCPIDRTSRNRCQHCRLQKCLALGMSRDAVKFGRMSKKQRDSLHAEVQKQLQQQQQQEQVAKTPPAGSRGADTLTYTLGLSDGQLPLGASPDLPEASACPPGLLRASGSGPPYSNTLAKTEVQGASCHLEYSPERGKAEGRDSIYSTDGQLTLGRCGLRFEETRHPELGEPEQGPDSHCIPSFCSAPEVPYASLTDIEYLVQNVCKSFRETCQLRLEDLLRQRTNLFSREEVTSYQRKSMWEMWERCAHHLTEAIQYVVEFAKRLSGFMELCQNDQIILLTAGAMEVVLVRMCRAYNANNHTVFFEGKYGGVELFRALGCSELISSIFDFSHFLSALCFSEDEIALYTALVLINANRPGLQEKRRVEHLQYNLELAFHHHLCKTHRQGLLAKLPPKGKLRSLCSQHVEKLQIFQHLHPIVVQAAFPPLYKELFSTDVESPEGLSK
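ROR gamma transcriptional activity was tracked as Gal4-UAS luciferase output in stably transfected Drosophila Schneider cells, with compound added 1 hr before 700 uM copper sulfate induction and a 20 hr ambient-temperature incubation.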
TDP1 cell CPT = growth inhibition of DT40 Tdp1-/-;hTDP1 cells with camptothecin (screen for TDP1 inhibitors) | chicken DT40 Tdp1-/-;hTDP1 cells + 20 nM CPT, ATP luminescence, 48 h | Potency, µM (titrated, usually from 46.2 µM), without a hit: at the highest dose activity change, negative = growth inhibition, actives largely listed as inhibitors | actives 12% (n = 420,000); also: potency is read from the fitted curve at half-maximal effect; nearly all actives have a fitted effect of over 55% in size
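Chicken DT40 Tdp1-/- cells stably complemented with human TDP1 were seeded at 400 cells/well in medium containing 20 nM camptothecin, exposed to pin-transferred compounds, and grown at 37 °C for at least 48 hr. Viability was read as ATP luminescence.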
LDHA inh = inhibitors of human lactate dehydrogenase A. actives 0.15% (n = 480,000). AID 1347041. purified LDHA, NADH/diaphorase-resazurin fluorescence; hits give low values. activity change, % (values are at about 110 or 230 µM); in the data active = activity change below about -30%; inconclusive = mostly about -25% to -30%;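 also: plate controls were DMSO wells for no effect and wells without enzyme for full effect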
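Human LDH5 (2 nM) was incubated with 0.06 mM NADH and 0.2 mM pyruvate for 5 min at room temperature in Tris pH 7.4. Remaining NADH was coupled through diaphorase/resazurin, and resorufin fluorescence was read at 0 and 20 min.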
An asterisk follows results filed as active; ? = inconclusive; nt = no result shown. Unless noted, calls follow the shape of the dose curve; as a rule, active = well fitted curve in the direction sought with a large enough effect; inconclusive = small, poorly fitted or top-dose-only effect, or another doubt; inactive = no such curve, though single readings can be large; an effect the other way counts as inactive or inconclusive. Unless noted, % is scaled to controls: 0 for no effect and ±100 for the full control effect.

SMILES	VP16 counter	IL-1B inflam inh	TDP1 cell noCPT	RORgamma inh	TDP1 cell CPT	LDHA inh
COc1ccc(N=c2cc(-c3ccc(OC)cc3)oc3ccccc23)cc1	0%	nt	23µM*	-11%	?	-6
Nc1c(C(=O)Nc2ccc(S(=O)(=O)N3CCCC3)cc2)sc2nc3cc4c(cc3cc12)CCC4	-14%	16	6.5µM*	-16%	6.5µM*	-2
Cc1ccccc1Oc1nc2ccccn2c(=O)c1/C=C(\C#N)c1nc2ccccc2[nH]1	nt	nt	-11%	nt	-22%	8
O=C1CCC2(C(=O)NCc3ccccc3)SCCN12 (stereo not given)	nt	nt	nt	nt	nt	-6
Cc1cc(Cl)ccc1OCC(=O)Nc1cccc(-c2nc3ccccc3o2)c1	nt	nt	13µM*	nt	?	-2
NC(=O)c1cc2ccc(O)cc2oc1=Nc1ccccc1	?	-19	?	-33%	15µM*	13
COc1ccccc1N1CCN(C(=O)c2ccc(S(=O)(=O)N3CCCC3)cc2)CC1	-5%	4	16µM*	-13%	?	-2
COc1ccc(NC(=O)c2cc3ccccc3cc2O)cc1	-18%	-99*	?	11%	?	8
CN(Cc1cn(Cc2cccc(C(F)(F)F)c2)nn1)C1CN(Cc2cn(Cc3cccc(C(F)(F)F)c3)nn2)S(=O)(=O)C1 (stereo not given)	nt	?	13µM*	nt	13µM*	6
CC(CCc1ccccc1)NC(=O)CN(C)Cc1ccc(F)cc1 (stereo not given)	-3%	-12	?	2%	-7%	-1
O=C(c1cc2ccccc2oc1=O)N1CCN(c2ccc(Cl)cc2)CC1	nt	nt	21µM*	nt	?	2
FC(F)Sc1nc2ccccc2[nH]1	?	nt	-13%	13µM*	2%	-1
NC(=O)C1CCN(Cc2nc(-c3cccs3)no2)CC1	1%	11	-6%	-13%	-7%	2
Cc1cnc2c(S(=O)(=O)N3CCN(CC(C)C)CC3)cccc2c1	nt	nt	nt	nt	nt	-1
CCN(CC(=O)NCc1ccc(F)cc1)C(=O)c1ccc2c(c1)nnn2CC	nt	nt	nt	nt	nt	-17
COc1cccc(-c2nnc3sc(-c4cccs4)nn23)c1	3%	?	16µM*	6%	15µM*	-5
O=C(CCc1ccc(Oc2cc([N+](=O)[O-])cc([N+](=O)[O-])c2)cc1)NC1CCCC1	0%	26	?	-5%	?	-9
Cc1nn(-c2ccccc2)c(C)c1CC(=O)N1CCN(S(=O)(=O)c2ccc(F)cc2F)CC1	nt	nt	nt	nt	nt	4
CC1CCN(c2nc3nonc3nc2Nc2ccc(F)cc2)CC1	0%	-76*	?	1%	13%	14
Cc1ccc(S(=O)(=O)N2CCOCC2)cc1NC(=O)CN1CCC(Cc2ccccc2)CC1	-28%	-23	8.2µM*	-25%	?	-12
Cc1ccc(C)c(C(=O)NCC(C)C)c1	nt	nt	nt	nt	nt	1
COc1ccc(NC(=O)c2cc3c(s2)-c2c(C)cccc2OC3)c(OC)c1	nt	nt	23µM*	nt	?	2
COC(=O)c1ccc(Cn2nc(-c3ccccc3)ccc2=O)cc1	6%	18	2%	21%	-4%	-3
CCOc1cc2sc(N3CCC(C(=O)Nc4ccc(C(C)C)cc4)CC3)nc2cc1Br	nt	nt	?	nt	?	-6
O=C(NCCc1ccccc1)C1CCCN(c2ncnc3c2nc2n3CCCCC2)C1 (stereo not given)	3%	25	?	-19%	?	1
SMILES	VP16 counter	IL-1B inflam inh	TDP1 cell noCPT	RORgamma inh	TDP1 cell CPT	LDHA inh
Cc1ccc(C)c(S(=O)(=O)N2CCCC2CNC(=O)C(=O)NCCc2ccco2)c1 (stereo not given)	nt	7	?	nt	?	1
CCN(Cc1cccc(F)c1)C(=O)Cn1cnc2c1c(=O)n(C)c(=O)n2C	nt	nt	nt	nt	nt	2
O=C(/C=C/c1cccnc1)c1ccc2c(c1)OCCCO2	nt	nt	nt	nt	nt	3
Cn1nc(C(=O)NN2C(=O)NC3(CCCCC3)C2=O)c2ccccc2c1=O	nt	nt	nt	nt	nt	-7
O=C1C(c2ccccc2F)N(C2CCCC2)C(=O)CN1C1CCCCCC1 (stereo not given)	nt	nt	nt	nt	nt	-3
C=Cc1ccc(CN2C(=O)N(c3ccc(C(C)=O)cc3)S(=O)(=O)c3ccccc32)cc1	nt	nt	nt	nt	nt	9
Cc1ccc(CN2CCC(CNC(=O)Nc3ccc(Cl)cc3)C2)cc1 (stereo not given)	nt	nt	?	nt	?	-2
COc1ccc2ccccc2c1/C=N/NC(=O)c1cccc(C)c1	nt	-29	?	nt	-8%	-4
Cc1cc(C)c(C(N)=O)c(SCC(=O)c2cc(C)n(-c3cc(C)on3)c2C)n1	nt	23	0.52µM*	nt	1.2µM*	-2
O=C(Nc1ccccn1)c1cc2ccccc2o1	6.3µM*	-97*	?	4µM*	10µM*	-3
O=C(Nc1cc(S(=O)(=O)N2CCCCC2)ccc1Cl)C1=NN(c2ccccc2)C(=O)CC1	-6%	82	8.2µM*	-27%	?	-2
CC(=O)Nc1ccc(NC(=O)Cn2ccc3ccc(Cl)cc32)cc1	nt	nt	nt	nt	nt	-1
O=[N+]([O-])c1ccc(NN=C2CC3CCC2C3)c([N+](=O)[O-])c1 (stereo not given)	nt	33	16µM*	nt	18µM*	-2
COc1cc(CN2CCCC(N3CCN(c4ccccc4C)CC3)C2)ccc1O (stereo not given)	-9%	-6	?	-1%	13µM*	6
COCCNc1nc(NC(C)C)nc2ccsc12	nt	0	-22%	nt	-30%	-3
CCC(C)[C@H]1CNC(=S)N1CCc1cc(C(F)(F)F)cc(C(F)(F)F)c1 (stereo not given in full)	4µM*	-55*	21µM*	2.2µM*	?	5
CCc1nn2c(=O)cc(COC(=O)c3ccccc3NC(=O)COc3ccc(C)c(C)c3)nc2s1	nt	nt	6.5µM*	nt	5.2µM*	-7
CC(=O)Cn1cnc2c(sc3nc(C)cc(C)c32)c1=O	-12%	-64*	?	2%	2%	4
Cc1ccc(-c2nnc(Cc3ccc([N+](=O)[O-])cc3)o2)cc1	?	-10	?	0.28µM*	-28%	-15

Screens: PubChem BioAssay, National Center for Advancing Translational Sciences (NCATS)
